A short description of test [1]: BSK_3C_VCAM1: BioMAP Diversity Plus: 3C Assay for Vascular cell adhesion molecule 1 (VCAM1) Biomarker Activity (AID 2282999). The conditions noted are these: BioMAP 3C HUVEC, VCAM1 ELISA, cytokine-stimulated; actives raise or lower the signal. In a few lines: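 Human umbilical vein endothelial cells were dosed with compound for 24 h, after which cell-surface VCAM-1 was quantified by ELISA. Bidirectional curve fitting used DMSO as negative control and activity baseline.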
(An ELISA detects its analyte on a solid surface through an enzyme-linked reagent.)

Read-out in test [2]: Intercellular Adhesion Molecule 1 (ICAM1), ICAM1 (gene 3383)
Briefly: BSK_3C_ICAM1: BioMAP Diversity Plus: 3C Assay for Intercellular Adhesion Molecule 1 (ICAM1) Biomarker Activity (AID 2283003). The conditions noted are these: primary human endothelial cells (HUVEC); actives raise or lower the signal. The method, boiled down: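 HUVEC primary cells stimulated under 3C conditions; ICAM1 measured by ELISA 24 h after compound dosing. Curves fitted bidirectionally against the DMSO baseline. Overt cytotoxicity checked by SRB staining of parallel cultures.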

A short description of test [3]: BSK_3C_Proliferation: Cell Proliferation Assessment in the BioMAP Diversity Plus: 3C Assay (AID 2283006).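 As to AC50: potency may reflect either rise or fall in cell number versus DMSO.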 The conditions noted are these: primary human endothelial cells (HUVEC). In a few lines:
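Subconfluent HUVEC (3C system) cultured with chemical; relative cell number read at 48 h by sulforhodamine B total-protein staining (0.1% SRB after 10% TCA fixation, 560 nm). Bidirectional fit relative to DMSO.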

Read-out in test [4]: E-selectin (Homo sapiens) (UniProt P16581)
The test is described as follows: BSK_3C_Eselectin: BioMAP Diversity Plus: 3C Assay for Eselectin Biomarker Activity (AID 2283015).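 As to outcome: cell surface E-selectin protein quantified by ELISA 24 h after dosing.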 The conditions noted are these: primary human endothelial cells (HUVEC); actives raise or lower the signal. In a few lines: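 Primary human umbilical vein endothelial cells (3C system) were dosed with chemical and cell-surface E-selectin measured by ELISA 24 h later. Bidirectional curve fitting used DMSO as negative control and baseline.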

Read-out in test [5]: Matrix Metallopeptidase 1 (MMP1), MMP1 (gene 4312)
The test is described as follows: BSK_BE3C_MMP1: BioMAP Diversity Plus: BE3C Assay for Matrix Metallopeptidase 1 (MMP1) Biomarker Activity (AID 2283024). The conditions noted are these: primary human bronchial epithelial cells; actives raise or lower the signal. In a few lines: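 Human primary bronchial epithelial cells (BE3C system) dosed for 24 h; MMP-1 quantified by ELISA. Bidirectional fit against DMSO; cytotoxicity tracked in parallel cultures by SRB total-protein staining.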

Test [6] is described as follows: BSK_BE3C_SRB: Viability Assessment in the BioMAP Diversity Plus: BE3C Assay (AID 2283028). The conditions noted are these: primary human bronchial epithelial cells. In a few lines:
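Human primary bronchial epithelial cells were exposed to test chemicals for 24 h. Total protein in parallel cultures was then measured by staining with 0.1% sulforhodamine B after 10% TCA fixation, with absorbance read at 560 nm. Activity was fitted bidirectionally against DMSO.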

Read-out in test [7]: Thrombomodulin, THBD (gene 7056)
Briefly: BSK_3C_Thrombomodulin: BioMAP Diversity Plus: 3C Assay for Thrombomodulin Biomarker Activity (AID 2283029). The conditions noted are these: primary human endothelial cells (HUVEC); actives raise or lower the signal. The method, boiled down: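 Human umbilical vein endothelial cells were exposed to chemicals for 24 h; cell-surface thrombomodulin quantified by ELISA, with bidirectional fitting against DMSO baseline.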

Read-out in test [8]: Vascular cell adhesion molecule 1 (VCAM1), VCAM1 (gene 7412)
Briefly: BSK_4H_VCAM1: BioMAP Diversity Plus: 4H Assay for Vascular cell adhesion molecule 1 (VCAM1) Biomarker Activity (AID 2283033). The conditions noted are these: primary human endothelial cells (HUVEC); actives raise or lower the signal. In a few lines:
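Primary human umbilical vein endothelial cells, 4H stimulation system, treated for 24 h; cell-surface VCAM-1 quantified by ELISA. Bidirectional fitting against DMSO; cytotoxicity tracked by SRB total-protein staining in parallel cultures.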

Read-out in test [9]: Interferon-gamma inducible Protein 10 (IP10), CXCL10 (gene 3627)
Briefly: BSK_BE3C_IP10: BioMAP Diversity Plus: BE3C Assay for Interferon-gamma inducible Protein 10 (IP10) Biomarker Activity (AID 2283034). The conditions noted are these: primary human bronchial epithelial cells; actives raise or lower the signal. In a few lines: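 Primary human bronchial epithelial cells, with IP-10 measured by ELISA 24 hours after chemical dosing. Bidirectional fit against DMSO; cytotoxicity checked by SRB total protein staining in parallel cultures.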

Read-out in test [10]: Monokine induced gamma interferon (MIG), CXCL9 (gene 4283)
Briefly: BSK_BE3C_MIG: BioMAP Diversity Plus: BE3C Assay for Monokine induced gamma interferon (MIG) Biomarker Activity (AID 2283035). The conditions noted are these: primary human bronchial epithelial cells; actives raise or lower the signal. In a few lines:
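ELISA read-out of MIG in human lung bronchial epithelial primary cultures, 24 h post-dosing. Bidirectional curve fit vs DMSO baseline.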

Read-out in test [11]: urokinase plasminogen activator (uPA), PLAU (gene 5328)
The test is described as follows: BSK_BE3C_uPA: BioMAP Diversity Plus: BE3C Assay for urokinase plasminogen activator (uPA) Biomarker Activity (AID 2283038).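 Also: uPA protein level quantified by ELISA in cell cultures; uPA read one day after compound addition.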 Particulars: primary human bronchial epithelial cells; actives raise or lower the signal. In a few lines: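 Human primary bronchial epithelial cells were exposed to chemical for 24 h, then uPA levels were measured by ELISA. Responses were fitted bidirectionally against DMSO as negative control and baseline. Parallel SRB staining of total protein gauged overt cytotoxicity.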

Read-out in test [12]: Interleukin-6 (IL6), IL6 (gene 3569)
The test is described as follows: BSK_CASM3C_IL6: BioMAP Diversity Plus: CASM3C Assay for Interleukin-6 (IL6) Biomarker Activity for (AID 2283040). Particulars: primary human coronary artery smooth muscle cells; actives raise or lower the signal.

Read-out in test [13]: Human Leukocyte Antigen - DR isotype (HLADR), HLA-DRA (gene 3122)
The test is described as follows: BSK_CASM3C_HLADR: BioMAP Diversity Plus: CASM3C Assay for Human Leukocyte Antigen - DR isotype (HLADR) Biomarker Activity (AID 2283043).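 Also: cell-surface HLA-DR protein level quantified by ELISA.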 The conditions noted are these: primary human coronary artery smooth muscle cells; actives raise or lower the signal.

Read-out in test [14]: Low-density lipoprotein receptor (LDLR), LDLR (gene 3949)
The test is described as follows: BSK_CASM3C_LDLR: BioMAP Diversity Plus: CASM3C Assay for Low-density lipoprotein receptor (LDLR) Biomarker Activity (AID 2283045).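 Also: LDLR protein level on the cell surface quantified by ELISA.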 The conditions noted are these: primary human coronary artery smooth muscle cells; actives raise or lower the signal.

Read-out in test [15]: Monocyte Chemoattractant Protein-1 (MCP1), CCL2 (gene 6347)
Briefly: BSK_CASM3C_MCP1: BioMAP Diversity Plus: CASM3C Assay for Monocyte Chemoattractant Protein-1 (MCP1) Biomarker Activity (AID 2283046).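 Also: MCP-1 level quantified by ELISA 24 h after dosing.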 The conditions noted are these: primary human coronary artery smooth muscle cells; actives raise or lower the signal.

Test [16] is described as follows: BSK_CASM3C_Proliferation: Cell Proliferation Assessment in the BioMAP Diversity Plus: CASM3C Assay (AID 2283047).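 Also: sub-confluent cells exposed 48 h before staining; fitted both ways against DMSO so gain or loss of cell number.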 Particulars: primary human coronary artery smooth muscle cells.
Read-out in test [17]: serum amyloid A (SAA), SAA1 (gene 6288)
The test is described as follows: BSK_CASM3C_SAA: BioMAP Diversity Plus: CASM3C Assay for serum amyloid A (SAA) Biomarker Activity (AID 2283049).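 Also: SAA protein level quantified by ELISA.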 Particulars: primary human coronary artery smooth muscle cells; actives raise or lower the signal.

Read-out in test [18]: Tissue Factor, F3 (gene 2152)
The test is described as follows: BSK_CASM3C_TissueFactor: BioMAP Diversity Plus: CASM3C Assay for Tissue Factor Biomarker Activity (AID 2283052).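 Also: cell surface tissue factor protein level read by ELISA.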 Particulars: primary human coronary artery smooth muscle cells; actives raise or lower the signal.

Read-out in test [19]: Interferon-gamma inducible Protein 10 (IP10), CXCL10 (gene 3627)
The test is described as follows: BSK_hDFCGF_IP10: BioMAP Diversity Plus: hDFCGF Assay for Interferon-gamma inducible Protein 10 (IP10) Biomarker Activity (AID 2283053). Particulars: primary human foreskin fibroblasts; actives raise or lower the signal. In a few lines:
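Primary human foreskin fibroblasts exposed to chemicals for 24 h. IP-10 measured by ELISA; changes fitted bidirectionally against DMSO baseline.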

Read-out in test [20]: Epidermal growth factor receptor (EGFR), EGFR (gene 1956)
Briefly: BSK_hDFCGF_EGFR: BioMAP Diversity Plus: hDFCGF Assay for Epidermal growth factor receptor (EGFR) Biomarker Activity (AID 2283057). Particulars: primary human foreskin fibroblasts; actives raise or lower the signal. In a few lines: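 Primary human foreskin fibroblasts (hDFCGF system), sampled 24 h after dosing; EGFR quantified by ELISA. Bidirectional fit relative to DMSO baseline; SRB total-protein staining in parallel cultures for cytotoxicity.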

Some structures have more than one record in an assay (separate samples or runs), and their calls can disagree. Activity calls are given as the source filed them. The calls were made as follows: active = hit-call score of the fitted dose curve at least 0.9, where 1 is the maximum; inactive = score below 0.9.

E-selectin (Homo sapiens), sequence (P16581 whole entry, looked up): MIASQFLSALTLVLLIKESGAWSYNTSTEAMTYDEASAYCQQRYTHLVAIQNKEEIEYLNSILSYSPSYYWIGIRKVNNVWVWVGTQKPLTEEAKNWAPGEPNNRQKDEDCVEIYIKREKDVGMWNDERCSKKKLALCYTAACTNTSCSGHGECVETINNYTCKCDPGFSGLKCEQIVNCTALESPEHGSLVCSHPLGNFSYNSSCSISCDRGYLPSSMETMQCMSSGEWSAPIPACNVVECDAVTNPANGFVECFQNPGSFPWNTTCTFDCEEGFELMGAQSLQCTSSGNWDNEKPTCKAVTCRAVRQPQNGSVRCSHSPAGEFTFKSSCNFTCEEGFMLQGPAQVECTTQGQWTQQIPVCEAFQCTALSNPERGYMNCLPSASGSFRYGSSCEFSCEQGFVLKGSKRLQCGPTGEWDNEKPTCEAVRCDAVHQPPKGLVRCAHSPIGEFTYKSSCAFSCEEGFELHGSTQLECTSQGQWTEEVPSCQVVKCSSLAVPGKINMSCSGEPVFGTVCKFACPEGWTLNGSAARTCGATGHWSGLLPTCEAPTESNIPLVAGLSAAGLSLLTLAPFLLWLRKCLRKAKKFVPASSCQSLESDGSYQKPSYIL

In the case of `CC(=O)/C=C/c1ccccc1`, the AC50 (commonly the concentration giving half of the maximal activity seen) was 20 µM (active) in [1], 23.2 µM (active) in test [3] and 0.104 µM (active) in test [15]. In addition, the outcome in test [2], in [4], in [5], in test [6], in [7] and in test [8] was inactive. Further, the outcome in test [9], in test [10], in test [11], in test [12], in test [13] and in test [14] was inactive. Further, the result in test [16], in test [17], in test [18], in [19] and in [20] was inactive.
Turning to `COC(C)(C)CCC[C@H](C)C/C=C/C(C)=C/C(=O)OC(C)C`, the AC50 in test [1] is 28.8 µM (active); in test [2], 30.4 µM (active); in test [3] it was 26 µM (active); in [4] it was 28.7 µM (active); in test [5], 20 µM (active); in [8] it was 31.6 µM (active). In addition, the half-maximal activity concentration (AC50) is 20 µM (active) in [9]; 20 µM (active) in test [13]; 10.2 µM (active) in [14]; 17.2 µM (active) in test [16]; 20 µM (active) in [18]; 33.7 µM (active) in [19]. The result in [6], in test [7], in test [10], in test [11], in test [12] and in test [15] was inactive. Further, the outcome in [17] and in test [20] was inactive.
For `COCC(=O)N(c1c(C)cccc1C)N1CCOC1=O`, the result in [1], in test [2], in test [3], in test [4], in test [5] and in [6] was inactive. Moreover, the outcome in test [7], in [8], in test [9], in test [10], in test [11] and in test [12] was inactive. The result in test [13], in test [14], in test [15], in test [16], in test [17] and in [18] was inactive. The outcome in test [19] and in [20] was inactive.
In the case of `Cc1ccc(OP(=O)(Oc2ccc(C)cc2)Oc2ccc(C)cc2)cc1` (tested in a mixture with another compound), the outcome in test [1], in test [2], in [4], in test [6], in [8] and in [9] was inactive. The result in test [10], in test [11], in test [12], in [13], in test [14] and in test [15] was inactive. Moreover, the result in test [16], in [17], in test [18], in test [19] and in test [20] was inactive. Also, the AC50 in [3] was 7.47 µM (active); in test [5], 3.35 µM (active); in test [7], 3.59 µM (active).
As for `CC1(C)[C@H](C(=O)O[C@H](C#N)c2cccc(Oc3ccccc3)c2)[C@@H]1C=C(Br)Br`, the result in test [1], in test [2], in test [3], in [4], in [5] and in test [6] was inactive. Moreover, the result in test [7], in [8], in test [9], in test [10], in [11] and in [12] was inactive. Moreover, the outcome in [13], in test [14], in test [15], in [16], in test [17] and in test [18] was inactive. The result in test [19] and in test [20] was inactive. The AC50 in test [13] was 11.1 µM (active).

These data come from PubChem BioAssay (EPA / NIEHS).
